Test results: PubChem BioAssay AID652068 (The Scripps Research Institute Molecular Screening Center, 2013)
In all, about 4,300 compounds went through this assay and about 4,000 (93%) were called active. The set was probably picked from earlier hits. These entries were drawn from the full list. A number with no mark means an inactive call.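 How the source made its calls: active means inhibition above its plate's cutoff, the mean test-well inhibition plus 3 SD (cut at about 4.8% in these data); inactive means the rest.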

Assay: displacement of TO-PRO-1 from CAG DNA duplex, counter-screen for rCAG RNA repeat binder project, biochemical, fluorescence, TO-PRO-1 dye, d(CAG) DNA oligo (AID 652068);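 further: 0% = DNA dye mix with DMSO and 100% = 100 µM mitoxantrone; hits displace the dye from DNA and so lower well fluorescence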
Conditions: d(CAG) DNA oligo TO-PRO-1 dye displacement, at 3 µM, hits give high values

SMILES | inhibition
O=C1NC(=O)N(Cc2ccco2)C(=O)/C1=C\c1ccc(-c2ccc(F)cc2)o1 | 13.1% (active)
COc1ccc(N2C(=O)/C(=C/c3ccco3)C(=O)NC2=S)cc1 | 61.4% (active)
O=C1NC(=O)N(c2ccccc2)C(=O)/C1=C/c1ccc([N+](=O)[O-])s1 | 25.7% (active)
COc1ccc2c(c1)[C@@]13CCCCC1[C@@H](C2)NCC3 (some centres not stated) | -5.51%
CC/C(=N\NC(=O)c1ccccc1O)c1c(O)n(Cc2ccccc2)c(=O)[nH]c1=O | 36.7% (active)
COc1cccc(N2C(=O)NC(=O)/C(=C\c3ccc([N+](=O)[O-])s3)C2=O)c1 | 19.4% (active)
O=C1CC(=O)N(Cc2ccccc2)C(=O)N1CCCCCCN1C(=O)CC(=O)N(Cc2ccccc2)C1=O | 22.6% (active)
